Measured values from paper PMC5540273 (PLoS ONE, 2017).

Each molecule was assayed on S6K1. Conditions: concentration: 1 μM, replicates: in singlicate; n = 1.
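Note: KINOMEscan kinase panel screen.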

Compound | %Inh
CNCc1ccc2nc(NC(=O)c3ccc(C(C)(C)C)cc3)cn2c1 | 17%
Nc1nccc(-c2c(-c3ccc(F)cc3)ncn2C2CCN(Cc3ccccc3)CC2)n1 [SB-219980] | 6%
CNc1nc(-c2ccc3c(N)n[nH]c3c2)cc(N2C[C@@H](C(=O)NC3CCCCC3)OC[C@H]2C)n1 [GSK2375584] | 10%
O=c1cc(N2CCOCC2)nc2n(Cc3cccc(Cl)c3Cl)c3ccccc3n12 [GSK2299009] | 14%
COc1ccc(Nc2nccc(N3CCC(NC(=O)C(C)c4ccc(Cl)cc4)C3)n2)cc1 (stereo not drawn) [GSK1379735] | 2%
Cn1cnc2c(N)ncnc21 [SKF-97623] | 0%
Fc1ccc(-c2nc3n(c2-c2ccncc2)CCS3)cc1 [GI98581] | 33%
COC(=O)c1cccc(NC(=O)NC2CCN(c3ccnc(Nc4ccc(OC)cc4)n3)C2)c1 (stereo not drawn) [GSK1379746] | 14%
Cn1cncc1-c1cc2c(Nc3ccc(OCc4ccccc4)cc3)ncnc2cn1 [GW281179] | 3%
CNC(=O)c1ccc(C)c(-n2c(C)cc(OCc3ccc(F)cc3F)c(Br)c2=O)c1 | 0%
CC(=O)c1c(C)c2cnc(Nc3ccc(N4CCNCC4)cn3)nc2n(C2CCCC2)c1=O | 0%
COc1ccc(CSc2nnc(-c3ccc4c(c3)CCO4)o2)cc1 | 0%
COc1ccc(CSc2nnc(-c3ccc4nccn4c3)o2)cc1C(F)(F)F | 0%
CN1c2ccc(-c3ccc(C(N)=O)cc3)cc2-c2[nH]ncc2S1(=O)=O | 0%
O=C1NC(=O)C(c2ccc(Cl)cc2)=C1Nc1cccc(Cl)c1 [SB-317651] | 36%
COC(=O)C(Cc1ccccc1)NC(=O)NC1CCN(c2ccnc(Nc3ccc(F)cc3)n2)C1 (stereo not drawn) [GSK1379714] | 2%
COc1ccc(Nc2nccc(NCCNC(=O)Nc3cc(C)ccc3C)n2)cc1 [GSK1379899] | 0%
COc1ccc(Nc2nccc(N3CCC(NC(=O)C(C)c4ccc(Cl)cc4)CC3)n2)cc1 (stereo not drawn) [GSK1379812] | 0%

Compound | %Inh
Fc1ccc(-c2nc[nH]c2-c2ccncc2)cc1 [SB-217360] | 8%
CCn1c(-c2ccccc2)nc2cnccc21 [SB-733416] | 22%
CS(=O)(=O)CCNCc1nc(-c2ccc3ncnc(Nc4ccc(OCc5ccccc5)c(Cl)c4)c3c2)cs1.Cl [GW582764] | 6%
Cl.Cl.Cl.N#Cc1ccc(CCNc2nccc(-c3cccc(CN4CCNCC4)c3)n2)cc1 [GSK2137462] | 34%
Cc1cccc2c(-c3ccncn3)c(-c3ccc(F)cc3)nn12 [GW515532] | 1%
Nc1ncnc2occ(-c3ccc4c(c3)CCN4C(=O)Cc3cc(F)ccc3F)c12 [GSK2645446] | 0%
COc1cccc(CNC(=O)NC2CCN(c3ccnc(Nc4ccc(F)cc4)n3)C2)c1 (stereo not drawn) [GSK1379723] | 0%
COc1ccc(CSc2nnc(-c3ccc4ncsc4c3)o2)cc1C(F)(F)F | 0%
CCCCc1nn2ncccc2c1-c1ccnc(NC2CC2)n1 [GW684374] | 0%
CCc1ccc(-c2ccc3c(c2)-c2n[nH]cc2S(=O)(=O)N3C)cc1 | 0%
COc1ccc(-c2coc3ccc(-c4nnc(C)o4)cc23)cc1 | 0%
Cc1nccc(-c2c(-c3ccc(F)cc3)ncn2CCCN2CCOCC2)n1.Cl [SB-282975] | 9%
Cc1ccc(NC(=O)Nc2ccccc2)cc1-c1ccc(C(=O)Nc2ccncc2)cc1 [GSK1398471] | 0%
CC(C)c1cc(-c2ccc3c(N)n[nH]c3c2)nc(N)n1 [GSK2250882] | 0%
COc1cccc(NC(=O)Nc2ccc(C)c(-c3ccc(C(=O)Nc4ccncc4)cc3)c2)c1 [GSK1398474] | 18%
CSc1ccc(-c2nc3n(c2-c2ccncc2)CCC3)cc1 [SKF-105561] | 0%
COC(=O)c1cccc(NC(=O)NC2CCN(c3ccnc(Nc4ccc(F)cc4)n3)C2)c1 (stereo not drawn) [GSK1379725] | 0%
Fc1ccc(-c2nn3cccc(F)c3c2-c2ccncc2)cc1 [GW475620] | 5%
